Compound activity as filed in PubChem BioAssay.
An excerpt weighted towards active compounds, which were near 6% of everything screened.
D3 ag: activates the human D3 dopamine receptor; P35462; D3R DiscoveRx beta-arrestin cells, luminescence, 90 min; max activation, %; actives 0.58% (n = 410,000); AID 652048; in the data active = max activation above about 30%
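Agonist-mode cell screen: cells plated at 1500/well and incubated overnight at 37 °C, then exposed to library compounds for 90 min at 37 °C. Detection reagent was added for 30–60 min at room temperature, and luminescence was read.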
D1 potentiator: human D1 dopamine receptor positive modulation. P21728. HEK293 TREx D1 cells, calcium flux, dopamine EC20 potentiation. potentiation, % at 10 µM. actives 0.036% (n = 360,000). AID 504651; in the data active = potentiation above about 30%
Target sequence (P21728 whole entry, looked up): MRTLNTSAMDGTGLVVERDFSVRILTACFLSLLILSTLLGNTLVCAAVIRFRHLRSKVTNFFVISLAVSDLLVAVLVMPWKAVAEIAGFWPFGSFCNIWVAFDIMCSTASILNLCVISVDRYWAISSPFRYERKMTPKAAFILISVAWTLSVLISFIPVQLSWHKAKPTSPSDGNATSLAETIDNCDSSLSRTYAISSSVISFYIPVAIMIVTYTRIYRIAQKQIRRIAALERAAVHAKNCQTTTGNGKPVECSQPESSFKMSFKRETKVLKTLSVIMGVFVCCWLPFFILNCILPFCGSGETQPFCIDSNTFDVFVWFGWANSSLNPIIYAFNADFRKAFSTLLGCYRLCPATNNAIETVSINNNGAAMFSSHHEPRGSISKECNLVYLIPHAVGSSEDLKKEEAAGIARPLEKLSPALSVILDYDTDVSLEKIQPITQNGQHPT
D1 antagonist: antagonists of human D1 dopamine receptor | P21728 | HEK293 TREx D1 cells, calcium flux, dopamine EC80; stronger effect = lower value | activity change, negative = inhibition, % at 10 µM | actives 3.2% (n = 360,000); in the data active = activity change below about -30%
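HEK293 T-REx cells expressing inducible, force-coupled D1 receptor; no-wash Ca dye, 30–90 min RT. Cmpd → 180 s read at 1 Hz → EC80 DA → 180 s read.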
D1 ag: agonists of human D1 dopamine receptor; actives 1% (n = 360,000); HEK293 T-REx D1 cells, calcium flux, agonist mode; AID 504660; activation, % at 2 µM; in the data active = activation above about 30%
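Tetracycline-induced HEK293 TREx D1 cells, force-coupled to calcium signalling, were dye-loaded with a no-wash calcium kit. Compound was pin-added after a 10 s baseline. Fluorescence was read kinetically at 1 cycle/s for 180 s, with calcium rises flagged as agonism.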
D3 antag: antagonists of human D3 dopamine receptor. max response, negative = inhibition, %. P35462. AID 652054. D3R cells, DiscoveRx beta-arrestin luminescence, antagonist mode; stronger effect = lower value. actives 2.5% (n = 360,000); in the data active = max response below about -50%; inconclusive = no clear call, values can overlap the other calls
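Cells expressing the human receptor were seeded at 1500 cells/well, incubated overnight at 37 degrees C in 5% CO2, then exposed to library compounds with dopamine controls for 90 minutes at 37 degrees C before luminescent detection.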
Large screens that a line does not name were inactive; ! = not confirmed by another sample.

COc1cc(OC)cc(C(=O)N[C@H](C(=O)Nc2ccc3c(c2)OCO3)C(C)C)c1	D1 antagonist -33
CCC(=O)c1ccc(OCC(O)CN2CCN(C(c3ccccc3)c3ccccc3)CC2)cc1 (centres undefined)	D3 antag -88
COc1ccc(NS(=O)(=O)c2ccc(OC)c(NC(=O)CCC3CCCCC3)c2)cc1	D1 antagonist -35
CC(=O)c1ccc(NC(=O)CO/N=C(\C)c2cccs2)cc1	D1 antagonist -36
O=C(N/N=C/c1ccccc1)c1cccc2ccccc12	none (no result: D1 potentiator, D1 antagonist, D1 ag)
CN(C)CCNC(=O)Cn1c(=O)c2cccn2c2ccc(F)cc21	D1 ag 37.1!
CCOC(=O)c1ccc(NC(=O)CCc2c(C)nc3c(c(C)nn3C)c2C)cc1	none (no result: D3 antag)
CC(CNC(=O)c1cnn(-c2ccc(F)cc2)c1-n1cccc1)c1ccccc1 (centres undefined)	none (no result: D3 antag)
CCN(CC)S(=O)(=O)c1ccc(NC(=O)c2nn(C)c3c2CSc2ccccc2-3)cc1	none (no result: D3 antag)
O=C(Nc1cccc(Cl)c1)c1cc(N=Nc2ccc([N+](=O)[O-])cc2Cl)ccc1O	D1 antagonist -54
CC1(C(=O)CSc2ncn[nH]2)CCC(=O)O1 (centres undefined)	D1 antagonist -43 (no result: D3 ag, D3 antag)
Cn1ccc2c(-c3ccccc3F)cc3c(c21)C1CCC3C1 (centres undefined)	D3 antag -54 (no result: D1 potentiator, D1 antagonist, D1 ag)
Cn1c(=O)n(CCOc2ccc([N+](=O)[O-])cc2)c2ccccc21	D1 antagonist -59
O=C(CCC(=O)N1CC2CCCN2c2ccccc21)NCc1ccc(F)cc1 (centres undefined)	none (no result: D3 antag)
OC(CN1CCN(c2ccccn2)CC1)Cn1c2ccc(Cl)cc2c2cc(Cl)ccc21 (centres undefined)	D3 ag 45.3
CCc1ccccc1-n1nnc(-c2nsc(NC(=O)c3ccc(C)c(C)c3)n2)c1C	none (no result: D3 antag)
Cc1ccc2oc(C(=O)Nc3c(C(=O)Nc4ccccc4)oc4ccccc34)cc(=O)c2c1	none (no result: D3 antag)
O=C1CN(S(=O)(=O)c2c(F)cccc2F)CCN1S(=O)(=O)c1ccc2c(c1)OCCO2	none (no result: D3 ag, D3 antag)
CCCC(=O)Nc1ccc(S(=O)(=O)N2CCc3ccccc32)cc1	none (no result: D1 potentiator, D1 antagonist, D1 ag)
COc1ccc(N=C2NC(=O)C(CO)(CO)S2)cc1	D1 antagonist -51
CCN(CC)C(=O)C1=C(C)N(CCCOC)C(=O)C(CC(=O)NC2CC2)C1 (centres undefined)	D3 antag -116 (no result: D1 potentiator, D1 antagonist, D1 ag)
Cc1ccc(CCNC(=O)CCSCc2ccccc2Cl)cc1	none (no result: D3 antag)
CCOc1ccc(N(C)C(CNS(=O)(=O)c2ccccc2)c2ccccc2)cc1 (centres undefined)	none (no result: D3 antag)
Cc1ccc(SCc2nc(-c3ccc(C(=O)NCc4ccccc4Cl)cc3)oc2C)cc1	none (no result: D3 antag)
COc1cc(C=C(C(C)=O)C(C)=O)ccc1O	none
CCc1nnc(N/N=C/c2cc(Br)c(O)cc2O)n1N	none
CC1CCN(C(=O)c2cc(-c3ccc4c(c3)OCO4)on2)CC1	D1 antagonist -33.2
O=C(COc1ccc2c3c(c(=O)oc2c1)CCCC3)NCCCN1CCOCC1	D1 antagonist -30.4
Cc1nn(C)c(C)c1S(=O)(=O)N1CCCC(C(=O)N2CCN(c3ccc(Cl)cc3)CC2)C1 (centres undefined)	none
CCOC(=O)c1cc(C)n(CC2CCC(C(=O)Nc3cccc(Cl)c3)CC2)c1C (centres undefined)	none (no result: D3 antag)
COC(=O)c1ccc(COC(=O)CCc2nc(-c3ccccc3)c(-c3ccccc3)o2)cc1	D1 ag 30
Cc1[nH]c(=O)c(C#N)c(C)c1Cc1ccc(Cl)cc1Cl	D1 antagonist -62
Cn1nccc1/C=C(/C#N)S(=O)(=O)c1ccccc1	D3 antag -56
Cc1ccc(Nc2nc(NCc3ccco3)c3ccccc3n2)cc1	D1 antagonist -66, D1 ag 47
CCCN1C(=O)NC2(O)C(=O)c3ccccc3C12O (centres undefined)	none
COc1ccc2c(c1)C(C)=CC(C)(C)N2S(=O)(=O)c1ccc(NC(C)=O)cc1	D3 antag inconclusive
Cc1cc(C(=O)NC2CCCC(C)C2C)c2ccccc2n1 (centres undefined)	D1 antagonist -31
Cc1ccc2nc(-c3ccc(NC(=S)NC4CC(C)(C)NC(C)(C)C4)cc3)sc2c1	D1 ag 41
Cc1ccc2c(c1)nnn2C1CCN(CC(=O)N2c3ccccc3CC2C)CC1 (centres undefined)	D3 antag -70
CCCCCc1cc(=O)oc2c(C(CCN3CCCC3)c3ccc(N(C)C)cc3)c(OC)cc(OC)c12 (centres undefined)	D3 antag inconclusive
CCOC(=O)CCn1c(=O)c2cccn2c2cccnc21	none (no result: D3 antag)
O=C(c1ccc(COc2ccccc2Cl)o1)N1CCN(Cc2ccc3c(c2)OCO3)CC1	none
COc1ccc(C(NC(=O)C2CCN(CCOc3ccc(Cl)cc3)CC2)c2cccs2)cc1 (centres undefined)	D3 antag -80.6 (no result: D1 potentiator, D1 antagonist, D1 ag)
COc1ccccc1COC(=O)C(NC(=O)c1ccc(C)cc1)C(C)C (centres undefined)	D1 antagonist -32
Cc1cc(NS(=O)(=O)c2cccs2)no1	D1 antagonist -83
Cc1cc2ccc3ccccc3c2cc1CN(C)C	D1 antagonist -43
Cc1ccccc1NC(=O)c1ccc(CN2CCc3ccccc3C2)cc1	D3 antag -76.5
CC1CC(=O)N(c2ccc(C(C)C)cc2)C(=O)C1	D1 antagonist -32
CC(=O)Nc1cc(C(=O)NCc2ccc(F)cc2)ccc1S(=O)(=O)c1ccc(C)cc1	D1 antagonist -67 (no result: D3 antag)
COc1cc2c(cc1O)C(Cc1ccc(O)cc1)NCC2 (centres undefined)	D1 antagonist -76, D3 antag -107
CCOC(=O)c1c(C)[nH]c(C)c1S(=O)(=O)NCC(=O)N1CCN(c2cc(Cl)ccc2C)CC1	none (no result: D3 antag)
Cc1cc(C)c(OCCOCCN2CCN(C)CC2)c(Cl)c1	D3 antag inconclusive
CC1=Nc2ccccc2/C1=C\c1nc(-c2ccccc2)oc1O	none
O=[N+]([O-])c1cccc(CN2CCC(Cc3ccccc3)CC2)c1	none
Cc1ccc(/C=C2\NC(=S)NC2=O)cc1[N+](=O)[O-]	none
Cc1nn(C(=O)c2cccc(Cl)c2)c(C)c1S(=O)(=O)N1CCOCC1	none (no result: D3 antag)
Cc1cc(C)cc(C(=O)OCC(=O)Nc2cccc(S(=O)(=O)NC3=NCCCCC3)c2)c1	D1 antagonist -45
O=C1CCCCCCCN1Cc1ccccc1	none (no result: D1 potentiator, D1 antagonist, D1 ag)
C[C@H]1C[C@H]2[C@@H]3CCC4=CC(=O)C=C[C@]4(C)[C@H]3C(=O)C[C@]2(C)[C@@]1(O)C(=O)CO	none (no result: D1 potentiator, D1 antagonist, D1 ag, D3 antag)
